High-throughput results deposited in PubChem BioAssay by Buhrlage Lab, Dana-Farber Cancer Institute and Novartis Institutes for BioMedical Research (Cambridge, Mass).
Compounds with a hit are over-represented: about 14% of the library has one in this group of screens.
USP28 inh: inhibitors of human USP28 deubiquitinase; Ubiquitin carboxyl-terminal hydrolase 28 (Homo sapiens), Q96RU2; purified USP28, Ub-rhodamine cleavage fluorescence, 30 min; inhibition, % at 25 µM; 47,000 tested, 3% active; AID 1645857, 2021
USP30 block: inhibitors of human USP30 deubiquitinase; purified USP30, Ub-rhodamine cleavage fluorescence; 47,000 tested, 5.3% active; AID 1645860, 2021; Ubiquitin carboxyl-terminal hydrolase 30 (Homo sapiens), Q70CQ3; inhibition, % at 25 µM
Target sequence (Q70CQ3 whole entry, looked up): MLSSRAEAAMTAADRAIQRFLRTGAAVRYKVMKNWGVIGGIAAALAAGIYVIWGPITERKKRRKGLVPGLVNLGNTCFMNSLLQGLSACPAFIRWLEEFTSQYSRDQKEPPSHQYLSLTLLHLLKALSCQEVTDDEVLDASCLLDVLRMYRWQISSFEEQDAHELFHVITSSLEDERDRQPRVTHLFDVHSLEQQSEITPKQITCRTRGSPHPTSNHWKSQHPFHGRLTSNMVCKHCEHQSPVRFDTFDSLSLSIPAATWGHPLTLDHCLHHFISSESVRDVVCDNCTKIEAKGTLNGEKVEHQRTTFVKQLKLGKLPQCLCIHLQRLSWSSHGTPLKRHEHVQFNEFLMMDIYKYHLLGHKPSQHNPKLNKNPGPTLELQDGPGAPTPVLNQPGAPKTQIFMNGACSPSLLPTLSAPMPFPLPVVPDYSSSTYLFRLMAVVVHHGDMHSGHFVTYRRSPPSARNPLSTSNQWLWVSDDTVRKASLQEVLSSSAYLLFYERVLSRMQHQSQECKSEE
USP8 inh: inhibitors of human USP8 deubiquitinase | Ubiquitin carboxyl-terminal hydrolase 8 (Homo sapiens), P40818 | 47,000 tested, 4.2% active | inhibition, % at 20 µM | purified USP8, Ub-rhodamine cleavage fluorescence, 30 min
USP17 block: inhibitors of human USP17 deubiquitinase. inhibition, % at 50 µM. 47,000 tested, 6.5% active. purified USP17, Ub-rhodamine cleavage fluorescence, 3 h
USP10 block: inhibitors of human USP10 deubiquitinase; Ubiquitin carboxyl-terminal hydrolase 10 (Homo sapiens), Q14694; purified USP10, Ub-rhodamine fluorescence, 60 min; inhibition, % at 20 µM; 47,000 tested, 1.1% active; AID 1645856, 2021
* = called active by the depositor; · = no result shown. No stated cut-off is given here; in the data, active means inhibition above about 30%; inactive means the rest.

SMILES	USP28 inh	USP30 block	USP8 inh	USP17 block	USP10 block
Cc1ccc(-n2c(-c3ccccc3)cn3c4c(=O)[nH]c(=O)n(C)c4nc23)cc1C	4.8	-43.6	0.1	78.1*	4.0
Cc1ccc(C)c(C(=O)OCC(=O)Nc2ccc(N3CCOCC3)cc2)c1	1.3	-11.7	-0.6	-6.7	9.4
CC1CCCN(S(=O)(=O)c2cc3cc(F)ccc3oc2=O)C1 (centres undefined)	0.0	14.5	3.0	57.7*	3.1
O=C(NCCc1nc2ccccc2n1CCOc1ccccc1Cl)C1CCCCC1	30.0*	55.4*	83.1*	64.1*	37.5*
O=C(COc1ccc2c(c1)OCO2)Nc1ccc2c(c1)CCC2	29.5	5.8	30.9*	15.9	7.4
CCC(C)NC(=O)Cn1c(=O)n(-c2ccccc2)c(=O)c2ccc(C(=O)NCc3ccco3)cc21 (centres undefined)	38.7*	73.2*	25.2	16.5	7.0
CNC(=O)NC(=O)CSc1nnc(-c2ccc(Cl)cc2)o1	-0.5	7.4	1.5	33.2*	2.7
COc1ccc(CNC(=O)Nc2cccc3ccccc23)cc1	24.2	37.7*	97.3*	92.2*	28.4
O=C(CC1SC(N2CCOCC2)=NC1=O)Nc1cccc([N+](=O)[O-])c1 (centres undefined)	0.6	31.1*	-47.8	15.2	1.2
COc1ccc(-c2ccnc(SCC(=O)Nc3ccccc3F)n2)cc1	23.2	64.6*	24.0	71.2*	-0.3
O=C(Cn1c(CSc2ccccc2)nc2ccccc21)Nc1ccccc1F	64.5*	16.0	50.5*	-4.5	9.6
Cc1ccc(NC(=O)CN(C)C(=O)c2cn(-c3ccccc3)nc2-c2cccnc2)cc1	-10.7	-15.1	-37.7	·	-1.3
O=C(NCCO)C1CCN(c2ncc(C(F)(F)F)cc2Cl)CC1	4.5	2.0	-0.1	-5.0	-1.2
COc1cccc(CNC(=O)c2ccc3nc(N4CCOCC4)sc3c2)c1OC	8.3	-7.1	-49.3	-2.7	-0.6
COC(=O)c1cc2c(ccn2C)n1Cc1ccc(F)cc1	-72.5	-371.9	52.0*	-14.6	-8.9
COc1ccc(Cc2nc(-c3ccc(C(F)(F)F)cc3)no2)cc1	13.5	-6.3	4.4	5.9	3.8
COc1cccc2c1OC(C)(C)[C@H]1CC3(CCN(C(=O)COc4cccnc4)CC3)CO[C@H]21	-5.1	-141.8	67.2*	28.5	-1.8
CC(=O)N1CCc2cc(S(=O)(=O)NCCC(=O)Nc3ccc(C)c(C)c3)ccc21	-4.1	-15.0	-206.9	-3.9	-1.7
COc1cc2c(cc1OC)-c1cc(-c3cc(OC)c(OC)c(OC)c3)cn1CC2	-24.8	-140.5	35.9*	-3.1	-3.5
O=C(COc1ccc(N2CC(C(=O)NCc3ccccc3)CC2=O)cc1)Nc1ccccc1Cl (centres undefined)	12.5	52.0*	59.4*	56.0*	49.2*
COc1ccc(NC(=O)Cc2sc(Nc3cccc(OC)c3)nc2O)cc1	1.5	-26.7	-9.8	1.1	5.7
Cc1ccc(NC(=O)CCC(=O)N2CCCn3nc(C)cc32)c(C)c1	-13.5	-9.7	-45.9	-13.2	0.5
CC(C)N1Cc2ccccc2CC2(CC(N3CCOCC3)C2)C1 (centres undefined)	7.3	4.3	1.2	6.3	2.8
CCOC(=O)c1cc(NC(=O)c2ccc(F)cc2)ccc1N1CCOCC1	·	·	-11.0	-23.9	-2.9
O=C(NCc1ccccn1)c1cn(-c2cccc(Cl)c2)nn1	-13.5	9.0	-1.1	32.7*	2.8
SMILES	USP28 inh	USP30 block	USP8 inh	USP17 block	USP10 block
c1ccc2c(-c3nc(C4CC4)no3)nnc(NCCCN3CCOCC3)c2c1	14.1	35.9*	20.2	9.1	2.7
O=C(NCc1ccco1)c1nnn(Cc2ccccc2Cl)c1-n1cccc1	5.6	-115.1	25.5	33.1*	-12.2
Fc1ccccc1-c1nnc(SCc2ccccc2)n1Cc1ccccc1	63.8*	56.2*	29.0	48.1*	11.5
COc1ccc(S(=O)(=O)N2CCOCC2)cc1NC(=O)COc1ccc(C)cc1	7.7	-0.3	-9.4	-1.6	-0.7
Cc1cc(=O)[nH]c2cc(-c3ccccc3)nn12	3.4	38.5*	2.8	11.3	-1.5
Cc1ccc(NC(=O)c2ccc(N3CCOCC3)nn2)cc1F	25.8	1.6	-4.8	70.7*	0.5
CC1=C(C(=O)NCc2ccccc2)C(c2cccc(F)c2)n2ncnc2N1 (centres undefined)	7.6	33.0*	22.0	10.9	0.1
O=S(=O)(NC(c1ccccc1)c1ccccc1)c1ccc(-n2cnnn2)cc1	17.6	48.8*	0.5	44.2*	2.9
O=C(Cn1cccc(S(=O)(=O)N2CCCCCC2)c1=O)Nc1ccccc1F	-7.4	-10.2	-7.2	-7.5	-3.5
O=C(CSc1nnc(-c2ccccc2F)n1CCc1ccccc1)c1c[nH]c2ccccc12	-44.2	-45.2	-8.9	-51.5	-3.3
CCCc1nc2sc3c(SCC(=O)Nc4nccs4)ncnc3c2c2c1CCC2	24.9	8.8	-1.2	-7.6	-0.3
CC(C)N1CCc2c(C#N)c(N3CCOCC3)n3cnnc3c2C1	-14.0	-45.8	5.9	-11.0	-7.6
COc1ccccc1-c1ccccc1CC1CN(C(=O)Cc2cccnc2)CCN(C)C1=O (centres undefined)	2.8	7.6	4.2	7.6	-0.2
CCC1c2ccsc2CCN1S(=O)(=O)c1ccc(S(=O)(=O)N2CCCC2)cc1 (centres undefined)	-15.5	-12.9	-65.7	-16.3	3.3
COc1ccccc1-c1nnc(-c2cccc(S(=O)(=O)N3CCCC3)c2)o1	-1.0	1.8	-8.6	1.2	-1.0
O=C(NCc1cccnc1)c1cn(-c2cccc(Cl)c2)nn1	4.9	28.9	-3.3	23.7	-1.9
CCOc1ccc(Nc2cc(C(=O)NCCc3ccccc3)c3ccccc3n2)cc1	-10.2	11.7	-0.6	56.0*	14.8
CC(=O)c1ccc(Nc2c(C(=O)N3CCOCC3)cnc3nc(C)ccc23)cc1	-29.6	-114.3	-114.0	-35.4	-8.7
CCCOc1ccc([C@@H]2c3c(C)nn(-c4ccccc4)c3NC(=O)[C@H]2NC(=O)c2ccccc2)cc1	-10.1	-1.7	0.1	-8.7	6.8
O=C(COc1ccccc1)Nc1nnc(-c2ccc(Br)cc2)s1	-6.3	-1.6	0.1	-0.1	7.8
Fc1cccc(Nc2nc(-c3ccccn3)nc3ccccc23)c1	7.2	24.5	-291.0	43.3*	18.1
O=C(C1CCCC1)N1CCC(c2nc3c(nnn3Cc3c(Cl)cccc3Cl)c(=O)[nH]2)CC1	27.2	43.5*	3.8	12.0	16.5
Cc1ccc(-n2c(-c3ccccc3)cn3c4c(=O)[nH]c(=O)n(C)c4nc23)cc1Cl	16.2	34.1*	-6.8	52.2*	8.0
COc1cc(OC)cc(C(=O)N2CCC(C(=O)Nc3cccc4ccccc34)CC2)c1	11.9	10.9	5.7	0.6	-0.2
Cc1ccc2c(=O)c3c([nH]c2c1C)CCN(CC(=O)Nc1ccccc1)C3	0.8	-1.7	1.8	3.0	-7.1
Cc1ccc(C2CC(=O)c3cnc(NC(=O)c4ccc(Cl)cc4)nc3C2)cc1 (centres undefined)	9.9	42.9*	10.4	15.7	7.1
